Measured values from PubChem BioAssay (EPA / NIEHS).
Several values for one entry are separate records, joined by “and”; a condition that tells them apart may be missing. Equal entries are not always repeated. Results filed as inconclusive are left out. More than one record can exist for a structure, and the calls need not agree. Activity calls are given as the source filed them. The calls were made as follows, unless noted: active = hit-call score of the fitted dose curve at least 0.9, where 1 is the maximum; inconclusive = response in the unintended direction; inactive = score below 0.9.

Legend:
[1] = target: Estrogen receptor beta (Homo sapiens) (UniProt Q92731); assay: ATG_hERb_XSP2: Attagene TRANS-FACTORIAL Multi-Species (XSP2) HepG2 Assay for human Estrogen Receptor (ERb) (AID 2283813);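 also: actives raise reporter mRNA above DMSO so AC50 reflects agonist induction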
Procedure, shortened: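 Transient TRANS reporter system in HepG2: after 24 h of chemical, RNA is reverse-transcribed, reporter cDNA amplified, FAM-labelled and sized by capillary electrophoresis. Induction of the human ERb-Gal4 reporter is measured relative to DMSO.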

[2] = target: chicken Estrogen Receptor (ERa), ESR1 (gene 396099) (UniProt P06212); assay: ATG_chERa_XSP2: Attagene TRANS-FACTORIAL Multi-Species (XSP2) HepG2 Assay for chicken Estrogen Receptor (ERa) (AID 2283817);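 also: actives raise reporter signal above DMSO so AC50 reflects ER activation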
Procedure, shortened: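 Readout: fluorescent reporter-transcript fragments resolved by capillary electrophoresis after RT-PCR and HpaI cut. Chicken ERa-Gal4 fusion in transiently transfected HepG2, dosed for 24 h; activity taken as increase over DMSO baseline.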

[3] = test system: zebrafish Estrogen Receptor (ER2a), gene 317734; assay: ATG_zfER2a_XSP2: Attagene TRANS-FACTORIAL Multi-Species (XSP2) HepG2 Assay for zebrafish Estrogen Receptor (ER2a) (AID 2283818);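 also: hits raise reporter mRNA so AC50 reflects activation of zebrafish ER2a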
Procedure, shortened: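 Multiplexed trans-reporter readout: RT-PCR then capillary electrophoresis of reporter transcripts after 24 h compound treatment. Human HepG2 carries transfected zebrafish ER2a-Gal4 chimera; 3 nM 6-alpha-fluorotestosterone plus 1.5 nM norgestrel present. Induction scored against DMSO.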

[4] = test system: zebrafish Estrogen Receptor (ER2b), gene 317733; assay: ATG_zfER2b_XSP2: Attagene TRANS-FACTORIAL Multi-Species (XSP2) HepG2 Assay for zebrafish Estrogen Receptor (ER2b) (AID 2283823);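 also: fitted upward as reporter gain over DMSO so potency reflects activation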
Procedure, shortened: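 HepG2 human liver cells transiently transfected with multiplexed GAL4-UAS reporter units expressing chimeric NR-Gal4 proteins; compounds dosed for 24 h. Reporter mRNA quantified by RT-PCR, 6-FAM labelling and capillary electrophoresis; gain-of-signal fitted against DMSO baseline.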

[5] = test system: frog Estrogen Receptor (ER2), gene 100174814; assay: ATG_frER2_XSP2: Attagene TRANS-FACTORIAL Multi-Species (XSP2) HepG2 Assay for frog Estrogen Receptor (ER2) (AID 2283828)
Procedure, shortened: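 Cells were transfected with reporter constructs under GAL4-UAS control, dosed with chemicals for 24 h, then lysed for RNA; the frog ER2-driven reporter mRNA was quantified by capillary electrophoresis of labeled PCR fragments, with activity fitted upward from DMSO.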

[6] = target: Nuclear receptor subfamily 1 group I member 2 (Mus musculus) (UniProt O54915); assay: ATG_mPXR_XSP2: Attagene TRANS-FACTORIAL Multi-Species (XSP1) HepG2 Assay for mouse Pregnane X Receptor (PXR) (AID 2283831)
Procedure, shortened: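 Reporter transcripts measured after 24 h dosing by RT-PCR with 6-FAM labelling, HpaI digestion and capillary electrophoresis. Transiently transfected HepG2 with NR-Gal4 chimeras; increase over DMSO baseline scored.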

[7] = test system: turtle Thyroid Hormone Receptor, alpha (TRa), gene 101949057; assay: ATG_trTRa_XSP2: Attagene TRANS-FACTORIAL Multi-Species (XSP1) HepG2 Assay for turtle Thyroid Hormone Receptor, alpha (TRa) (AID 2283834);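 also: hits raise reporter mRNA over the DMSO baseline so AC50 marks activators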
Procedure, shortened: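 Turtle TRa-Gal4 chimera activity in transfected human HepG2 cells: reporter transcripts quantified by RT-PCR, 6-FAM labelling and capillary electrophoresis 24 h post-dosing; positive direction versus DMSO, medium containing 3 nM 6-alpha-fluorotestosterone and 1.5 nM norgestrel.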

[8] = ATG_M_61_XSP2: Attagene TRANS-FACTORIAL Multi-Species (XSP2) HepG2 Assay for M61 Transcription Factor (Internal Marker) (AID 2283835; active = hit-call score of the fitted dose curve at least 0.9, where 1 is the maximum; inactive = score below 0.9;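 also: reporter mRNA of an internal background marker read by RT-PCR and capillary electrophoresis; active means a rise in signal above the DMSO baseline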)
Procedure, shortened: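 Transient MRTU transfection of human HepG2; 24 h chemical dosing with 3 nM 6-alpha-fluorotestosterone + 1.5 nM norgestrel added for AR stimulation. RNA isolated, RT, PCR, FAM-labelled, HpaI cut, CE read. Positive direction vs DMSO.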

[9] = target: zebrafish Thyroid Hormone Receptor beta (TRb), thrb (gene 30607) (UniProt Q9PVE4); assay: ATG_zfTRb_XSP2: Attagene TRANS-FACTORIAL Multi-Species (XSP1) HepG2 Assay for zebrafish Thyroid Hormone Receptor beta (TRb) (AID 2283836);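 as to AC50: potency for induction of reporter signal above DMSO so agonist direction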
Procedure, shortened: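 Reporter transcripts measured by RT-PCR, 6-FAM labelling, HpaI digestion and capillary electrophoresis after 24 h chemical exposure. Human HepG2 cells carry an exogenous zebrafish TRb-GAL4 chimera; medium included 3 nM 6-alpha-fluorotestosterone plus 1.5 nM norgestrel.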

[10] = target: GAL4 Transcription Factor (Internal Marker), GAL4 (gene 855828) (UniProt P04386); assay: ATG_GAL4_XSP2: Attagene TRANS-FACTORIAL Multi-Species (XSP2) HepG2 Assay for GAL4 Transcription Factor (Internal Marker) (AID 2283814);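 also: GAL4 reporter mRNA background control in MRTU transfected cells not a receptor target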
Procedure, shortened: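 Background-control readout: gain-of-signal fitted against DMSO. After 24 h exposure of transfected HepG2 (MRTU, GAL4-UAS reporters; 3 nM 6-alpha-fluorotestosterone, 1.5 nM norgestrel present), transcripts quantified by RT-PCR and capillary electrophoresis fluorescence.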

[11] = ATG_M_32_XSP2: Attagene TRANS-FACTORIAL Multi-Species (XSP2) HepG2 Assay for M19 Transcription Factor (Internal Marker) (AID 2283826)
Procedure, shortened: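 Read-out: reporter mRNA quantified by RT-PCR, FAM labeling, HpaI digestion and capillary electrophoresis, 24 h after dosing transfected HepG2 cells. Medium carried 3 nM 6-alpha-fluorotestosterone plus 1.5 nM norgestrel; gain of signal fitted against DMSO.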

[12] = target: Estrogen receptor (Homo sapiens) (UniProt P03372); assay: ATG_hERa_XSP2: Attagene TRANS-FACTORIAL Multi-Species (XSP2) HepG2 Assay for human Estrogen Receptor (ERa) (AID 2283827)
Procedure, shortened: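 Trans-activation of exogenous human ERa-Gal4 chimera read in HepG2 as reporter transcript after 24 h exposure; medium included 3 nM 6-alpha-fluorotestosterone and 1.5 nM norgestrel. Quantified by RT-PCR with capillary electrophoresis, positive-direction fitting against DMSO.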

[13] = target: mouse Peroxisome Proliferator-activated Receptor gamma (PPARg), Pparg (gene 19016) (UniProt P37238); assay: ATG_mPPARg_XSP2: Attagene TRANS-FACTORIAL Multi-Species (XSP2) HepG2 Assay for mouse Peroxisome Proliferator-activated Receptor gamma (PPARg) (AID 2283830);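 also: hits are gains in reporter mRNA above DMSO so AC50 marks activation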
Procedure, shortened: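 Multiplexed TRANS reporter readout: after 24 h chemical exposure of transfected HepG2 cells (with 3 nM 6-alpha-fluorotestosterone, 1.5 nM norgestrel present), RNA reverse-transcribed, amplified, 6-FAM-labelled and resolved by capillary electrophoresis; mouse PPARg-Gal4 induction scored against DMSO.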

[14] = target: zebrafish Thyroid Hormone Receptor alpha (TRa), thraa (gene 30670) (UniProt Q98867); assay: ATG_zfTRa_XSP2: Attagene TRANS-FACTORIAL Multi-Species (XSP1) HepG2 Assay for zebrafish Thyroid Hormone Receptor alpha (TRa) (AID 2283832);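 also: actives raise zebrafish TRa-Gal4 reporter transcript above DMSO baseline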
Procedure, shortened: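 Chimeric zebrafish TRa-Gal4 activity read in transfected human HepG2 as GAL4-UAS reporter transcripts, 24 h post-dose, via RT-PCR with labeled primer extension and capillary electrophoresis. Medium also carries 3 nM 6-alpha-fluorotestosterone and 1.5 nM norgestrel; DMSO baseline.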

[15] = test system: zebrafish Peroxisome Proliferator-activated Receptor gamma (PPARg), gene 557037; assay: ATG_zfPPARg_XSP2: Attagene TRANS-FACTORIAL Multi-Species (XSP2) HepG2 Assay for zebrafish Peroxisome Proliferator-activated Receptor gamma (PPARg) (AID 2283833);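 also: actives increase reporter signal over DMSO so AC50 reflects activation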
Procedure, shortened: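 After 24 h chemical exposure, RNA from transiently transfected HepG2 (chimeric NR-Gal4 TRANS reporters) was reverse-transcribed, PCR-amplified, 6-FAM-labelled, HpaI-cut and sized by capillary electrophoresis. Induction was scored in the positive direction relative to DMSO.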

[16] = target: zebrafish Estrogen Receptor (ER1), esr1 (gene 259252) (UniProt P57717); assay: ATG_zfER1_XSP2: Attagene TRANS-FACTORIAL Multi-Species (XSP2) HepG2 Assay for zebrafish Estrogen Receptor (ER1) (AID 2283816)
Procedure, shortened: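 After 24 h compound exposure, RNA from transfected HepG2 cells was reverse-transcribed and reporter transcripts resolved by capillary electrophoresis. The TRANS format reads exogenous zebrafish ER1-Gal4 chimera activity on GAL4-UAS elements; gain of signal against DMSO.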

Measured: AC50

Sequence of mouse Peroxisome Proliferator-activated Receptor gamma (PPARg), Pparg (gene 19016) (P37238 whole entry, looked up, the tested form may be a part): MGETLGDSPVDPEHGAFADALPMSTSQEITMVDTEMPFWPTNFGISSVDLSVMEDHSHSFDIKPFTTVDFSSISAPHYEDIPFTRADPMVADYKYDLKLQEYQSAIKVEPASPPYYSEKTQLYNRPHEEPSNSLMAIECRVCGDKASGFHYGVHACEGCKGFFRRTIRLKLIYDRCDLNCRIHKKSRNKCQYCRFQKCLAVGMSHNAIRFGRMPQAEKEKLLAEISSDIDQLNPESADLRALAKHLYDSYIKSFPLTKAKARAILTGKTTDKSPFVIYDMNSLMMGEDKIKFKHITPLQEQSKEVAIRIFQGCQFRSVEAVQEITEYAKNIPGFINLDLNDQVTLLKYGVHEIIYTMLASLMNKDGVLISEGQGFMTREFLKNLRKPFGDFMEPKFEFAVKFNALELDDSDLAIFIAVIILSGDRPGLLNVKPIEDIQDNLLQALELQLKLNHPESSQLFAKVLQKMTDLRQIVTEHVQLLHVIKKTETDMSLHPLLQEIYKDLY
Sequence of zebrafish Thyroid Hormone Receptor beta (TRb), thrb (gene 30607) (Q9PVE4 whole entry, looked up, the tested form may be a part): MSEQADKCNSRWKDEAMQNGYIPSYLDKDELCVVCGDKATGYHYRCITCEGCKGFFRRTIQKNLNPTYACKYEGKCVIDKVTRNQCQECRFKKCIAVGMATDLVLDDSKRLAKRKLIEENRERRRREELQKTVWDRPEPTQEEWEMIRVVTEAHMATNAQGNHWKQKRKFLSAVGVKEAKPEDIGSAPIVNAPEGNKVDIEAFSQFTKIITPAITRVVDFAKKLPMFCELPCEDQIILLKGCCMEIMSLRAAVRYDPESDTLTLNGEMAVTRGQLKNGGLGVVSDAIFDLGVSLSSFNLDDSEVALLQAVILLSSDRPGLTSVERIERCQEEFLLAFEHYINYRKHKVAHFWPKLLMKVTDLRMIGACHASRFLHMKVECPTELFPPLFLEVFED
Sequence of chicken Estrogen Receptor (ERa), ESR1 (gene 396099) (P06212 whole entry, looked up, the tested form may be a part): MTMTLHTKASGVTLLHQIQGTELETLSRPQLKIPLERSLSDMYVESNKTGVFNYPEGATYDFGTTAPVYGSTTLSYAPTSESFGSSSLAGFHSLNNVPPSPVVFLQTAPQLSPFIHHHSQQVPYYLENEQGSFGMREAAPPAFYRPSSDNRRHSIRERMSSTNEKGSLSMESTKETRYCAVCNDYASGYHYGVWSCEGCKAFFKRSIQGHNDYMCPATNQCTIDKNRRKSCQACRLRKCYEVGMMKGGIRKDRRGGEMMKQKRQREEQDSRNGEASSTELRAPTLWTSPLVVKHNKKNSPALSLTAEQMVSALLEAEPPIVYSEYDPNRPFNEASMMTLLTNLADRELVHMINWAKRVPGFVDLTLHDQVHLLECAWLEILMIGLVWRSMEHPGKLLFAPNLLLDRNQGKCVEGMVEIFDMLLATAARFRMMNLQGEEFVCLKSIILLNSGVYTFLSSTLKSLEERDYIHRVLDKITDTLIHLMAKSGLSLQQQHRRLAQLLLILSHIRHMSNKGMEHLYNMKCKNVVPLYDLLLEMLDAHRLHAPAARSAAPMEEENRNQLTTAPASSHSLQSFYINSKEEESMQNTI
Sequence of zebrafish Estrogen Receptor (ER1), esr1 (gene 259252) (P57717 whole entry, looked up, the tested form may be a part): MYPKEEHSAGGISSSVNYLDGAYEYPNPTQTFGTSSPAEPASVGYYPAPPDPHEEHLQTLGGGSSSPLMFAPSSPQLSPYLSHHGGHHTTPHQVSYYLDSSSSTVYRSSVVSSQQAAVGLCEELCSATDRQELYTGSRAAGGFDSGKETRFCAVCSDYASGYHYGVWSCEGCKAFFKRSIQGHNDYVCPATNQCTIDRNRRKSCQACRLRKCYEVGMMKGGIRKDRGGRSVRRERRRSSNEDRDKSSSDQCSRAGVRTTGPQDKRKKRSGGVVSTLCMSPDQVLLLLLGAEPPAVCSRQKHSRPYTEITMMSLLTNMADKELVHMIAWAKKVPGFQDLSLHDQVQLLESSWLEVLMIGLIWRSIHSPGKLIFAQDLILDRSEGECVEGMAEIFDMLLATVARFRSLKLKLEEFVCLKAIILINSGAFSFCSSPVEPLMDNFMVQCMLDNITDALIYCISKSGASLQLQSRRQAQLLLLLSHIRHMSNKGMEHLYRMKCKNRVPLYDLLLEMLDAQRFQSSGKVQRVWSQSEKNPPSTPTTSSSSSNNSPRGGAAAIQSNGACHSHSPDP
Sequence of Estrogen receptor (Homo sapiens) (P03372 whole entry, looked up, the tested form may be a part): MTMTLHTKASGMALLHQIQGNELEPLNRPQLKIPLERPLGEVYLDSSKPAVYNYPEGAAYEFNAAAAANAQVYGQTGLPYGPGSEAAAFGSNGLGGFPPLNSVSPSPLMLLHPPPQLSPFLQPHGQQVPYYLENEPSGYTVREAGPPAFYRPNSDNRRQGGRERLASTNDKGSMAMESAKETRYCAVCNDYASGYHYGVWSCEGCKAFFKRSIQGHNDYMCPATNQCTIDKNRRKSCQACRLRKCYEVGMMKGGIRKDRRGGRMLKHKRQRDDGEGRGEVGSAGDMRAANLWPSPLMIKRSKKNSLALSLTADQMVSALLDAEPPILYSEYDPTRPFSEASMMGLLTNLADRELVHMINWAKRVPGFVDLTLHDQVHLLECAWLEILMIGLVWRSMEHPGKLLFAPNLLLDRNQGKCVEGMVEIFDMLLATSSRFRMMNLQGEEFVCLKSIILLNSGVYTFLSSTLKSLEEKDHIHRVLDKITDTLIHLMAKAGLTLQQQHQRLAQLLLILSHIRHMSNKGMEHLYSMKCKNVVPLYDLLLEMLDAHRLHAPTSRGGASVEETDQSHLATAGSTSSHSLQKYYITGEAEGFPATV
Sequence of zebrafish Thyroid Hormone Receptor alpha (TRa), thraa (gene 30670) (Q98867 whole entry, looked up, the tested form may be a part): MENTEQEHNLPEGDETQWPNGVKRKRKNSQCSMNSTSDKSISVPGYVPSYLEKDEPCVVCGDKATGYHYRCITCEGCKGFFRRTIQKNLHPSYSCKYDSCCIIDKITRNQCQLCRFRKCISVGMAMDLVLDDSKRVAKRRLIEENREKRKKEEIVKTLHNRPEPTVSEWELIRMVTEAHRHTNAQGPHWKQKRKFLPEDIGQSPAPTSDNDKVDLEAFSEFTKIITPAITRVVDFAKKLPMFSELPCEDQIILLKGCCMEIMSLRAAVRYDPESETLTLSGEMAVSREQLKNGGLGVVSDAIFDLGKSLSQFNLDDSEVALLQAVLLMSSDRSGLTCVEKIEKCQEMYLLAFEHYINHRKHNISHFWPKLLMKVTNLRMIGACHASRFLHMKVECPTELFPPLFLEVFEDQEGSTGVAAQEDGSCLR
Sequence of Nuclear receptor subfamily 1 group I member 2 (Mus musculus) (O54915 whole entry, looked up, the tested form may be a part): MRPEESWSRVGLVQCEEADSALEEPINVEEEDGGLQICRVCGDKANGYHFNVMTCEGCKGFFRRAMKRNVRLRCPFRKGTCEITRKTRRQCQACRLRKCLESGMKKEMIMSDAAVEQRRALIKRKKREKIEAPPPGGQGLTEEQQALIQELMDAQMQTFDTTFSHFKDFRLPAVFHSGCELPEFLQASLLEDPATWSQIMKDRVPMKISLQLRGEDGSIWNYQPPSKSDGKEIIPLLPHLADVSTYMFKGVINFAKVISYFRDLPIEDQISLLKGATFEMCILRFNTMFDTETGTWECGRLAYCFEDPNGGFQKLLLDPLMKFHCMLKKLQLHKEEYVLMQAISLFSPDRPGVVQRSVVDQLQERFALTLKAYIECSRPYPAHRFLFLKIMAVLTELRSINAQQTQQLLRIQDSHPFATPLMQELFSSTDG
Sequence of Estrogen receptor beta (Homo sapiens) (Q92731 whole entry, looked up, the tested form may be a part): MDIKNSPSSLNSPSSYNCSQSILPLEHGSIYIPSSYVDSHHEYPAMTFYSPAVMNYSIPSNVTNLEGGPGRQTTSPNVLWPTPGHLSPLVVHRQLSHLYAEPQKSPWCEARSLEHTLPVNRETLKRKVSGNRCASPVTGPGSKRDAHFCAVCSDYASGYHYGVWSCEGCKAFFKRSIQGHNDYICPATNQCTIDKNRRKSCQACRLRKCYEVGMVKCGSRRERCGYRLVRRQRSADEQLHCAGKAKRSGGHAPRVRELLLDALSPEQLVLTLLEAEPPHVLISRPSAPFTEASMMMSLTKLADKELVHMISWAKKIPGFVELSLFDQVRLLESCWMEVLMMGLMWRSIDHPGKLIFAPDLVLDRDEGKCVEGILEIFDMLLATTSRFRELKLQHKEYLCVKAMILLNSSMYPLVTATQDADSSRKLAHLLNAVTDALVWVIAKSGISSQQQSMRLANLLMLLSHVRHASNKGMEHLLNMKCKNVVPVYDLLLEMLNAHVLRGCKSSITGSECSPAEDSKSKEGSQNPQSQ
Sequence of GAL4 Transcription Factor (Internal Marker), GAL4 (gene 855828) (P04386 whole entry, looked up, the tested form may be a part): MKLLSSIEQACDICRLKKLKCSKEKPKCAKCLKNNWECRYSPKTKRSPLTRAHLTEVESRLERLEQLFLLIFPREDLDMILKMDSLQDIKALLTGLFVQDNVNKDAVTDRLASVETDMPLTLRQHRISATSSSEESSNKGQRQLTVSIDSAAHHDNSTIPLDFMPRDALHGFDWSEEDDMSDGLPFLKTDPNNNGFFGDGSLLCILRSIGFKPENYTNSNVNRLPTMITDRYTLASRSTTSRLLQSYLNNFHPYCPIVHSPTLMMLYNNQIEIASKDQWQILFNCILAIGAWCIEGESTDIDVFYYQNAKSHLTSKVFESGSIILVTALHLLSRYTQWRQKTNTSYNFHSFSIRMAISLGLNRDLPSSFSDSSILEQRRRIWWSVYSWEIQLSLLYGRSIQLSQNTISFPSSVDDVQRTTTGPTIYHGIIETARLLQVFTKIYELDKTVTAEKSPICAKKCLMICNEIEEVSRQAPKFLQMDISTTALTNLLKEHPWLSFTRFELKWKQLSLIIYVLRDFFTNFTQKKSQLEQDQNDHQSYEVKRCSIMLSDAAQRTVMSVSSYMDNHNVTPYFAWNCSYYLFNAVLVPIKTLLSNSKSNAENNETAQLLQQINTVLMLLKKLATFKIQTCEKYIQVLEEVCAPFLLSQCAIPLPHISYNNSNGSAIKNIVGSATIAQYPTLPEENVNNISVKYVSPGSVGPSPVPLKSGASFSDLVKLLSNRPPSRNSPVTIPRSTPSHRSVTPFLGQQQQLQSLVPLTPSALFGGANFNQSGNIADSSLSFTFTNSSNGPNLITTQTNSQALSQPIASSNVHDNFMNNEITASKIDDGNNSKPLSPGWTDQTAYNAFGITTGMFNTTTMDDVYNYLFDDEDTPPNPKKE

CC(C)(C)CC(C)(C)c1ccc(O)cc1
inactive: [1] | [3] | [6] | [7] | [8] | [9]
active: [2] 4.49 µM | [4] 5.17 µM | [5] 4.83 µM

COP(=O)(OC)O/C(=C\Cl)c1cc(Cl)c(Cl)cc1Cl
active: [2] 4.9 µM | [4] 45.5 µM | [12] 9.68 µM | [13] 14.8 µM | [15] 47.3 µM
not listed: [1] | [6] | [16]
inactive: all other assays above

CC(C)C1CCC(Cc2ccc(Cl)cc2)C1(O)Cn1cncn1 (stereo not drawn)
active: [4] 14.6 µM and 2.83 µM | [12] 7.95 µM | [5] 14.3 µM | [13] 10.2 µM | [6] 715 nM and 257 nM
inactive: [1] | [10] | [16] | [2] | [3] | [11] | [12] | [5] | [13] | [14] | [15] | [7] | [8] | [9]

Oc1c(I)cc(I)cc1I
active: [2] 2.58 µM | [4] 57.4 µM | [12] 3.11 µM | [13] 18 µM and 14.1 µM | [6] 56.6 µM | [14] 100 µM | [15] 26.1 µM and 23.3 µM | [9] 26.3 µM
inactive: [1] | [16] | [4] | [11] | [6] | [14] | [7] | [8] | [9]
